Assay results from PubChem BioAssay (NCI).
This is part of a sample that, as a whole, favours compounds with a hit. Of some 83,000 tested, about 20% had one in any assay.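 48-hour exposure, single concentration, 96-well plates; percent growth endpoint where 0 means no net growth. Active: below 10.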 Values without a mark were called inactive. Calls of active or inactive are those of the source.

How the values were obtained:
Assay in all cases: NCI-60 one-dose screen, 48 h (100 = growth as untreated, 0 = no growth, -100 = all killed)
Settings in all cases: 10 µM unless noted
SR leukemia = tested on: SR leukemia
RPMI-8226 leukemia = tested on: RPMI-8226 leukemia
OVCAR-5 ovarian = tested on: OVCAR-5 ovarian
OVCAR-4 ovarian = tested on: OVCAR-4 ovarian
SK-OV-3 ovarian = tested on: SK-OV-3 ovarian
IGROV1 ovarian = tested on: IGROV1 ovarian
OVCAR-3 ovarian = tested on: OVCAR-3 ovarian
HS 578T breast = tested on: HS 578T breast
NCI/ADR-RES ovarian = tested on: NCI/ADR-RES ovarian
T-47D breast = tested on: T-47D breast
BT-549 breast = tested on: BT-549 breast
MDA-MB-435 melanoma = tested on: MDA-MB-435 melanoma
SW-620 colon = tested on: SW-620 colon
MCF7 breast = tested on: MCF7 breast
HCT-116 colon = tested on: HCT-116 colon
HCC-2998 colon = tested on: HCC-2998 colon
KM12 colon = tested on: KM12 colon
OVCAR-8 ovarian = tested on: OVCAR-8 ovarian

| Compound | growth (SR leukemia) | growth (RPMI-8226 leukemia) | growth (OVCAR-5 ovarian) [%] | growth (OVCAR-4 ovarian) | growth (SK-OV-3 ovarian) | growth (IGROV1 ovarian) | growth (OVCAR-3 ovarian) | growth (HS 578T breast) [%] | growth (NCI/ADR-RES ovarian) | growth (T-47D breast) | growth (BT-549 breast) | growth (MDA-MB-435 melanoma) | growth (SW-620 colon) | growth (MCF7 breast) | growth (HCT-116 colon) | growth (HCC-2998 colon) | growth (KM12 colon) | growth (OVCAR-8 ovarian) [%] |
| --- | --- | --- | --- | --- | --- | --- | --- | --- | --- | --- | --- | --- | --- | --- | --- | --- | --- | --- |
| COc1ccc(-c2nc3ccccn3c2-c2nc3ccc(Cl)cc3[nH]2)cc1 | 70.3% | 43.7% | 102 | 86% | 107% | 102% | 73.9% | 93.6 | 90.3% | 75% | 94.4% | 86.9% | 88.4% | 79.6% | 93.5% | 97.6% | 86.4% | – |
| O=C(c1ccccc1)C(CN1CCOCC1)c1ccccc1 (stereo not drawn) | -0.205% (active) | -8.68% (active) | – | – | 91.6% | 7.53% (active) | -10.7% (active) | 59.8 | 18.8% | 64.3% | 30.2% | – | -45.2% (active) | 1.11% (active) | 3.3% (active) | 54.4% | 20.8% | 14.2 |
| O=c1c(CNc2ccc(S(=O)(=O)Nc3ncccn3)cc2)coc2ccccc12 | 100% | 73.1% | 96.3 | 104% | 98.7% | 95.2% | 111% | 102 | 104% | 81.1% | 93.6% | 119% | 98.4% | 86.1% | 91.3% | 101% | 115% | – |
| CCc1ccc(-c2ccc(Nc3ccccc3)nn2)cc1S(N)(=O)=O | 9.58% (active) | 27.8% | 93 | 87.1% | 96.8% | 106% | 63.8% | 84.1 | 85.6% | 53.3% | 83.3% | 36.1% | 54.1% | 84.3% | 72.6% | 85.4% | – | – |
| O=c1c(CNc2ccc(S(=O)(=O)Nc3nccs3)cc2)coc2ccccc12 | 94.7% | 92.1% | 92.8 | 99.9% | 102% | 101% | 110% | – | 102% | 94.3% | 99.5% | 112% | 101% | 110% | 100% | 105% | 111% | – |
| c1ccc2[nH]c(-c3cc(-c4ccc5c(c4)OCO5)n[nH]3)nc2c1 | 28% | 7.45% (active) | 86.4 | 60.5% | 76.9% | 56.6% | 40.8% | – | 59.6% | 40% | 34.5% | 58% | 61.3% | 59.2% | 51.7% | 81.2% | 28.2% | – |
| O=C(N/N=C\c1c(O)ccc2ccccc12)C1CC1 | 18.3% | 40.4% | – | – | 44.9% | 24.3% | 1.02% (active) | 74.6 | 9.42% (active) | 53.6% | – | 64.9% | 51.7% | 31.1% | 13.1% | 101% | 51.6% | 33.1 |
| COc1ccc(-c2cc(/C=C/C(=O)c3ccc(N)cc3)[nH]n2)cc1 | -20.2% (active) | -29.9% (active) | 54.5 | 33.1% | -8.64% (active) | 32.8% | -34.1% (active) | – | 17.5% | 21% | 9.81% (active) | 14.7% | -38.1% (active) | 18.4% | 8.45% (active) | 35.4% | 3.29% (active) | – |
| COc1cc2c(cc1OC)C(=O)/C(=C/c1cc(-c3ccc4c(c3)OCO4)n[nH]1)C2 | -43.8% (active) | -46.7% (active) | 37.9 | 14.4% | 33.6% | 52.7% | -50.4% (active) | – | -15% (active) | -4.12% (active) | -47.8% (active) | 17.3% | -84.9% (active) | 0.343% (active) | -61% (active) | 89.3% | – | – |
| O=C1c2ccccc2C(=Cc2ccccc2)c2ccccc21 | 8.17% (active) | 22.4% | – | 6.28% (active) | -3.56% (active) | 40% | -36.5% (active) | – | -64.4% (active) | 29.4% | -3.95% (active) | -56.4% (active) | 12.6% | – | 5.11% (active) | -45.7% (active) | -26.6% (active) | 21.6 |
| Cc1cc(C)nc(NC(N)=NCCc2ccccc2)n1 | 19.2% | 49.7% | – | – | 46.7% | 40% | 33.5% | 45.3 | 85.9% | 36.1% | – | -7.44% (active) | 32.2% | 17.3% | 27.9% | 94.5% | 22.5% | 53.4 |
